Source: PubChem BioAssay (Tox21)
Records with an inconclusive call do not appear. Activity calls are given as the source filed them. Unless noted, the call rests on the fitted dose curve; in most records, active means well fitted curve in the direction sought with a large enough effect in the repeat runs; inconclusive means weak or mixed curves; inactive means no such curve, though single readings can be large; an effect the other way counts as inactive or inconclusive.

How the values were obtained:
[1] = qHTS assay for small molecule agonists of the p53 signaling pathway (AID 651631; calls by dose curve; further: nearly all actives have a fitted effect of over 15% in size)
Summary of the method: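 Stably transfected HCT-116 cells (beta-lactamase behind p53 response elements) get compounds after a 5 h settling period; 16 h later at 37 °C, FRET substrate is loaded and fluorescence read after 2 h.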

[2] = qHTS assay for small molecules that induce genotoxicity in human embryonic kidney cells expressing luciferase-tagged ATAD5 (AID 651632); further: nearly all actives have a fitted effect of over 15% in size
Summary of the method: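 Luminescent reporter readout, HEK293T ATAD5-luc line: 16 hr drug exposure (37C, 5% CO2) followed by Amplite, 30 min RT.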

[3] = qHTS assay for small molecule agonists of the p53 signaling pathway - cell viability (AID 651633; calls by dose curve;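 further: p53RE-bla HCT reporter cells with a stable beta-lactamase p53 reporter; series mostly up to about 83 µM; nearly all actives have a fitted effect of over 30% in size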)
Summary of the method: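 p53RE-bla cells were treated with compound for 16 hours at 37 C. Cytotoxicity was then measured as CellTiter-Glo luminescence after 30 min at room temperature.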

[4] = qHTS assay for small molecules that induce genotoxicity in human embryonic kidney cells expressing luciferase-tagged ATAD5 - cell viability (AID 651634; calls by dose curve; further: nearly all actives have a fitted effect of over 25% in size)
Summary of the method: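 Viability read: CellTiter-Fluor fluorescence, 30 min at 37C. Cells: HEK293T, luciferase-tagged ATAD5. Exposure: 15.5 hr, 37C, 5% CO2, compound or DMSO vehicle.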

[5] = qHTS assay for small molecule disruptors of the mitochondrial membrane potential - cell viability (AID 720634; calls by dose curve;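 further: human HepG2 liver cancer cells; series mostly up to about 83 µM; nearly all actives have a fitted effect of over 20% in size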)
Summary of the method: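 HepG2, 1 hr compound, 37 C. ATP luminescence via CellTiter-Glo, 30 min RT, same well as m-MPI.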

[6] = qHTS assay for small molecule disruptors of the mitochondrial membrane potential (AID 720635)
Summary of the method: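 HepG2 cells exposed to compound 1 hr at 37C, then Mito-MPS dye 30 min. Ratio read of aggregate (540/590 nm) versus monomer (490/535 nm) fluorescence.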

[7] = qHTS assay to test for compound auto fluorescence at 590 nm (red) in HepG2 cells (AID 720674)
Summary of the method: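 Seeding: 2,000 HepG2 cells/well, MEM/10% FBS, overnight 37 C. Dosing: compound vs DMSO. Incubation: 1 hr, 37 C, 5% CO2. Read: fluorescence 540 ex/590 em, Rose Bengal sodium as red reference.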

[8] = qHTS assay to test for compound auto fluorescence at 535 nm (green) in HepG2 cells (AID 720675)
[9] = qHTS assay to test for compound auto fluorescence at 460 nm (blue) in HEK293 cells (AID 720678)
Summary of the method: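 After cell attachment (4-5 hr, 37C), compounds were pinned onto HEK293 monolayers in 10% dialyzed FBS medium. The blue channel (405/460 nm) was read following overnight culture. Equivalency was calculated against triamterene.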

[10] = qHTS assay to test for compound auto fluorescence at 590 nm (red) in HEK293 cells (AID 720679)
Summary of the method: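 Plates of HEK293 cells (10% dialyzed FBS) are treated with 23 nL compound or DMSO vehicle after a 4-5 hr attachment period, incubated overnight at 37C, and read for red fluorescence at 540/590nm.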

[11] = qHTS assay to test for compound auto fluorescence at 535 nm (green) in HEK293 cells (AID 720680)
[12] = qHTS assay to test for compound auto fluorescence at 460 nm (blue) in HEK293 cell free culture (AID 720681)
Summary of the method: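 Compounds were added to cell-free DMEM with 10% FBS and fluorescence read directly. The blue channel used 405 nm excitation and 460 nm emission, with triamterene as the reference fluorophore.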

[13] = qHTS assay to test for compound auto fluorescence at 535 nm (green) in HEK293 cell free culture (AID 720682)
Summary of the method: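 Using fluorescein as calibrant, autofluorescence was quantified at 485/535 nm in cell-free DMEM containing 10% FBS after pintool addition of compound or vehicle.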

[14] = qHTS assay to test for compound auto fluorescence at 590 nm (red) in HEK293 cell free culture (AID 720683)
Summary of the method: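 Cell-free wells of DMEM with 10% FBS received compound, and intrinsic fluorescence was read at excitation/emission 540/590 nm. Values expressed as equivalence to Rose Bengal sodium.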

[15] = qHTS assay to test for compound auto fluorescence at 590 nm (red) in HepG2 cell free culture (AID 720684)
Summary of the method: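 Compounds are added to culture medium (MEM, 10% FBS) lacking cells, then fluorescence is read at excitation 540 nm, emission 590 nm, with Rose Bengal sodium as the equivalency standard.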

[16] = qHTS assay to test for compound auto fluorescence at 460 nm (blue) in HepG2 cell free culture (AID 720685)
Summary of the method: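 Compound (23 nL) or DMSO pinned into cell-free MEM with 10% FBS; blue fluorescence read at 405/460 nm excitation/emission, expressed as auto-fluorescence equivalency to triamterene.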

[17] = qHTS assay to test for compound auto fluorescence at 535 nm (green) in HepG2 cell free culture (AID 720686)
[18] = qHTS assay to test for compound auto fluorescence at 460 nm (blue) in HepG2 cells (AID 720687)
Summary of the method: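 HepG2 cells in MEM with 10% FBS, attached overnight at 37 C, were exposed to compound or DMSO for 1 hr at 37 C, 5% CO2. Blue fluorescence was read at 405/460 nm, with triamterene as reference fluorophore.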

[19] = biological target: Glucocorticoid receptor (Homo sapiens) (UniProt P04150); assay: qHTS assay to identify small molecule agonists of the glucocorticoid receptor (GR) signaling pathway (AID 720691; active means well fitted activation curve with a large enough effect in the signal ratio in the repeat runs, not every such curve was filed as active; the % refers to the signal ratio)
Summary of the method: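 qHTS in GR-bla HeLa cells: 4 h settling at 37 C/5% CO2, 18 h compound incubation at 37 C, 2 h LiveBLAzer B/G FRET substrate at room temperature, fluorescence intensity measured.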

[20] = biological target: Glucocorticoid receptor (Homo sapiens) (UniProt P04150); assay: qHTS assay to identify small molecule antagonists of the glucocorticoid receptor (GR) signaling pathway (AID 720692; active means well fitted inhibition curve with a large enough effect in the signal ratio in the repeat runs, not every such curve was filed as active; the % refers to the signal ratio)
Summary of the method: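 Inhibition of glucocorticoid signalling is measured in HeLa cells with a GRE-controlled beta-lactamase reporter; cells are co-treated with compound and 5 nM dexamethasone (final) for 18 h before FRET substrate readout.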

Measured: Potency

Glucocorticoid receptor (Homo sapiens), sequence (P04150 whole entry, looked up): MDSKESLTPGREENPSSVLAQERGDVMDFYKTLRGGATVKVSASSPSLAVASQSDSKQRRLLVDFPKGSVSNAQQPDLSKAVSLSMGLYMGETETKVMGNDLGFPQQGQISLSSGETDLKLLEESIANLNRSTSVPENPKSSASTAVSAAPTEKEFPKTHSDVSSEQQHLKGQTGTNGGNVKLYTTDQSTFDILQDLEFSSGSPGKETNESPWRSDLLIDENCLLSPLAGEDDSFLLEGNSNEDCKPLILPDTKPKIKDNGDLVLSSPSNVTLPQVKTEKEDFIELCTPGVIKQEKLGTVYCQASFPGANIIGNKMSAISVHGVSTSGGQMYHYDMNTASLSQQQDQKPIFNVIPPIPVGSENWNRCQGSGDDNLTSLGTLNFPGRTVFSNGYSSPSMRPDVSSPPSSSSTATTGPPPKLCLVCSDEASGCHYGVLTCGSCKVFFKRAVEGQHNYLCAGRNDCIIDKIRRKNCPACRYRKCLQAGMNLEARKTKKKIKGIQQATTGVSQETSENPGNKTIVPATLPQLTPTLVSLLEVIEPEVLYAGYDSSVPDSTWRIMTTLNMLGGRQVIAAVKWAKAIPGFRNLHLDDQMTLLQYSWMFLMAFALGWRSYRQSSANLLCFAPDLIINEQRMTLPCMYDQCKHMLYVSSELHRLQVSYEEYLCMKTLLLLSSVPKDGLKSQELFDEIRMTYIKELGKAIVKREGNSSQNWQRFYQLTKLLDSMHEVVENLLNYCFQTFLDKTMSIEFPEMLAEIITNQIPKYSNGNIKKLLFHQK

O=NN1CCNCC1
not listed: [20]
inactive: all other assays above

Cc1ccc2ccccc2c1
not listed: [7] | [18] | [19] | [20]
inactive: all other assays above

CCCCCCCCOC(=O)c1ccc(C(=O)OCCCCCCCC)c(C(=O)OCCCCCCCC)c1
not listed: [6] | [18]
inactive: all other assays above

COC1=CC(=O)O[C@@H](CCc2ccccc2)C1
not listed: [6]
inactive: all other assays above

C=CCOC(C)=O
not listed: [6] | [9] | [20]
inactive: all other assays above

O=C(NCc1cccnc1)Nc1ccc([N+](=O)[O-])cc1
not listed: [6] | [10] | [19] | [20]
inactive: all other assays above

O=C(CBr)OCc1ccccc1
not listed: [6]
inactive: all other assays above

ClCC(Br)CBr (stereo not given)
not listed: [6] | [13]
inactive: all other assays above

CCOC(=O)C(Cl)C(C)=O (stereo not given)
not listed: [6] | [12] | [19] | [20]
inactive: all other assays above

BrCCCCBr
not listed: [6] | [10] | [12] | [18]
inactive: all other assays above

NNC(=O)c1cccnc1
not listed: [6] | [13] | [20]
inactive: all other assays above

C[N+](C)(C)CCCl
not listed: [6] | [12] | [20]
inactive: all other assays above

CCC(COC(=O)c1cc(OC)c(OC)c(OC)c1)(c1ccccc1)N(C)C (stereo not given)
not listed: [6] | [9]
inactive: all other assays above

Nc1nc(N)nc(N)n1
not listed: [6] | [18]
inactive: all other assays above

O=C(O)COc1ccc(Cl)cc1
not listed: [6] | [13]
inactive: all other assays above

CCCCN=C=O
not listed: [6] | [13] | [19] | [20]
inactive: all other assays above

CC(C)(Cl)[N+](=O)[O-]
not listed: [6] | [12] | [18]
inactive: all other assays above
